Screening data: PubChem BioAssay, The Scripps Research Institute Molecular Screening Center
MITF inh = inhibitors of human MITF; O75030; AlphaScreen MITF homodimerization, bead proximity signal; inhibition, % at 2.6 µM; 650,000 compounds, 0.91% hits; AID 1259374; in the data active means inhibition above about 50%
Target sequence (O75030 whole entry, looked up): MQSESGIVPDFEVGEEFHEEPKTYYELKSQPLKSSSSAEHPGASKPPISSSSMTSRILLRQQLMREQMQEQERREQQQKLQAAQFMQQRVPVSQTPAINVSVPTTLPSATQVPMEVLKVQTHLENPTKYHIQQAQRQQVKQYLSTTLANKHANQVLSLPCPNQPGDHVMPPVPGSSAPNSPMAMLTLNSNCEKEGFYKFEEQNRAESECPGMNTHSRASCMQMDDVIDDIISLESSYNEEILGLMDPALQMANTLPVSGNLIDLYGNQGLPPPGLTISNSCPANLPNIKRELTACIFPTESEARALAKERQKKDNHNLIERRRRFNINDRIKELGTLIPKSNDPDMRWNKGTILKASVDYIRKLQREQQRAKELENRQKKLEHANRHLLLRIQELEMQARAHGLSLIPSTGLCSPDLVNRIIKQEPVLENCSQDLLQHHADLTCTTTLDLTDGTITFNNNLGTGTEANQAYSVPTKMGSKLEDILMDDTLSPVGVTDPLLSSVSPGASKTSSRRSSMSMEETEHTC
GPR151 activ = human GPR151 activation. AID 1508602. PathHunter beta-arrestin GPR151 cells, luminescence. 650,000 compounds, 1% hits. activation, % at 11.2 µM; in the data active means activation above about 4.9%
FBW7 activator = human FBW7 E3 ligase activation, primary screen. Q969H0. AlphaScreen FBW7–phospho-cyclin E peptide binding, activator screen. normalized activity (activation), % at 26.1 µM. 650,000 compounds, 0.13% hits. AID 1259310; in the data active means normalized activity above about 1.9%;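 further: purified mutant Fbw7 with reduced substrate affinity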
TEAD-YAP block = TEAD-YAP interaction inhibition. inhibition, % at 9.12 µM. AID 1259422. 640,000 compounds, 1.4% hits. HEK-TIYL cells, TEAD-Gal4/YAP UAS-luciferase luminescence; in the data active means inhibition above about 32%
MITF inh conf = human MITF inhibition, confirmation; shares compounds with MITF inh; AlphaScreen MITF homodimerization, biotin/His-MITF beads; inhibition, % at 2.6 µM; 4,700 compounds, 16% hits;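 active means inhibition above a cutoff derived from the DMSO control wells, cut at about 28% in these data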;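 further: inhibitors lower the bead chemiluminescence by keeping MITF from dimerizing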
AlphaScreen DR = AlphaScreen optical interference, dose response counter-screen. shares compounds with MITF inh. AlphaScreen optical interference counterscreen, cell-free. IC50, µM. 480 compounds, 6% hits. AID 1259373; call rule not given here
AS interf ctr = counter-screen: compounds optically interfering with AlphaScreen. shares compounds with MITF inh. 4,700 compounds, 7.6% hits. inhibition, % at 2.6 µM. LysRS AlphaScreen counterscreen, signal interference, triplicate;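 active means inhibition above a cutoff derived from the DMSO control wells, cut at about 30% in these data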
Hits are given with their value; – = inactive; · = no result shown. Hits are enriched below; roughly 3.5% of the tested compounds scored in any of these assays.

SMILES | MITF inh | GPR151 activ | FBW7 activator | TEAD-YAP block | MITF inh conf | AS interf ctr | others
COc1ccc(-c2ncn(-c3ccc(Nc4ncc5ccc(-c6cnn(C)c6)cc5n4)cc3)n2)cn1 | 55 | – | – | – | – | –
O=C(NCCc1nnc2n1CCN(Cc1ccccc1F)CC2)C1CCC1 | – | – | – | – | · | ·
CCCCCCn1c(-c2cccc([N+](=O)[O-])c2)nc(=S)c2c1CCCC2 | – | – | – | – | · | ·
CCOCCCNCC(=O)Nc1ccccc1-c1ccccc1 | – | – | – | – | · | ·
COCCNC(=O)c1ccc(-c2ccc(C)c(C)c2)nc1NCC1CC1 | – | – | – | – | · | ·
Cc1cc2nc(C3CCCN3C(=O)CN3CCCCC3)[nH]c2cc1C (stereo unspecified) | – | – | – | – | · | ·
FC(F)(F)c1cccc(CNc2ncnc3nc(Nc4ccccc4)[nH]c23)c1 | – | – | – | – | · | ·
COc1ccc(OC)c(CN2CCN(C3CCC(c4ccccc4)CC3)CC2)c1 (stereo unspecified) | 54 | – | – | – | – | –
CCCCn1c(SCc2ccc([N+](=O)[O-])cc2)nc2ccsc2c1=O | 86 | – | – | – | – | –
CCCCNCCOCCOc1ccc(Br)cc1C | 72 | – | – | – | – | –
CC(=O)c1cccc(NC(=O)CCCNS(=O)(=O)c2cc(C(C)(C)C)ccc2C)c1 | – | – | – | – | · | ·
O=C(O)CNCc1nc2ccccc2[nH]1 | 80.7 | – | – | – | 75.8 | 100.3
CSc1ccc(NC(=O)NCCCN2CCN(C)CC2)cc1 | – | – | – | – | · | ·
COc1cc(Nc2nc(N3CCC(N4CCOCC4)CC3)nc3c2ncn3-c2ccsc2)cc(OC)c1OC | – | – | – | – | · | ·
CCn1c2ccccc2c2cc(CN3CCN(Cc4ccccc4F)CC3)ccc21 | 82 | – | – | – | – | –
O=C(Nc1cccc([N+](=O)[O-])c1)c1ccco1 | – | – | – | – | · | ·
Cc1ccccc1OCC(=O)Nc1ccc([N+](=O)[O-])cc1Cl | 54 | – | – | – | – | –
Cc1ccccc1CN1CCN2C(=O)[C@@H](Cc3ccc(O)cc3)NC(=O)[C@H]2C1 | – | – | – | – | · | ·
O=C(CSc1nsc(SCC(=O)Nc2ccc(Cl)c(Cl)c2)n1)Nc1ccc(Cl)c(Cl)c1 | 59 | – | – | – | 39 | –
CC1CCCCN1C(=O)CSc1nc2ccccc2n1CC(=O)N(C(C)C)C(C)C (stereo unspecified) | – | – | – | – | · | ·
CC(=O)Nc1ccc(Nc2nc(-c3ccc(C(=O)NC4CC4)cc3)nc3c2ncn3CCN2CCCC2=O)cc1 | – | – | – | – | · | ·
O=S(=O)(NCc1ccsc1)c1ccc(F)c(Cl)c1 | 62 | – | – | – | – | –
COc1ccc(-n2c(SCC(=O)Nc3cccc(O)c3)nnc2-c2ccccn2)cc1 | – | – | – | – | · | ·
CN(C)C=Nc1cc2c(cc1[N+](=O)[O-])OCCO2 | 51 | – | – | – | – | –
Cc1ccccc1CN1CCN(CC2CC3C=CC2C3)CC1 (stereo unspecified) | 77 | – | – | – | – | –
SMILES | MITF inh | GPR151 activ | FBW7 activator | TEAD-YAP block | MITF inh conf | AS interf ctr | others
O=C(N1CCN(c2nc(-c3ccccc3)c3cc([N+](=O)[O-])ccc3n2)CC1)C(F)(F)F | – | – | – | – | · | ·
O=C(NCCN1CCOCC1)c1nn2c(c1Cl)NC(c1ccc(Br)cc1)CC2C(F)(F)F (stereo unspecified) | – | – | – | – | · | ·
CC1CCN(c2cc(NCCO)c3c4c(onc24)-c2ccccc2C3=O)CC1 | – | – | – | – | · | ·
COc1ccc(C(=O)NCc2ccccc2)cc1I | – | – | – | – | · | ·
Cc1[nH]c(=O)[nH]c(=O)c1NC(=O)CSc1nc2sc3c(c2c(=O)[nH]1)CCCC3 | – | – | – | – | · | ·
Cc1cc(C)c2c(CC(=O)N3CCOCC3)coc2c1 | – | – | – | – | · | ·
O=C(CN1CCN(C(=O)NCc2ccc(Cl)cc2)CC1)c1cccs1 | 59 | – | – | – | – | –
COc1ccc(OC)c(NC(=O)c2cc3ccc(O)cc3oc2=Nc2ccc(C(=O)O)cc2)c1 | 55 | – | – | – | 79 | – | AlphaScreen DR=–
Cc1ccc(CNC(=O)C(=O)Nc2ccc(I)cc2C)cc1 | – | – | – | – | · | ·
COc1ccc(CN2CCC(C(=O)NC(C)C)CC2)c(OC)c1OC | 71 | – | – | – | – | –
O=C(CNCc1ccc(F)cc1)Nc1ccc(C(=O)N2CCCCC2)cc1 | 69 | – | – | – | – | –
COc1ccc(CN2CCN(Cc3ccc(Cl)cc3)CC2)cc1OC | 74 | – | – | – | – | –
O=C(Cn1nnnc1CN1CCCCCC1)N1CCC[C@H]1CO | – | – | – | – | · | ·
COc1cccc(C(=O)NC(=S)N2CCN(c3ccc([N+](=O)[O-])cc3)CC2)c1 | 72 | – | – | – | – | 33
